Screening data from PubChem.
WRN helicase inh-1: qHTS for Inhibitors of WRN Helicase; Bifunctional 3'-5' exonuclease/ATP-dependent helicase WRN (Homo sapiens), Q14191; WRN helicase unwinding, fluorescent forked duplex, kinetic; Potency, µM (highest dose often 114 µM), without a hit: at the highest dose activity change, negative = inhibition, most hits filed as inhibitors; 0.46% of 360,000 active; AID 651768, 2012; note: potency is the fitted concentration of half-maximal effect; % is set by controls: 0 for no effect and ±100 for the full control effect; nearly all actives have a fitted effect of over 55% in size
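Kinetic red-fluorescence monitoring (525/598 nm) tracks WRN helicase activity after 100 nM fluorophore-quencher forked duplex and 2 mM ATP are added to 20 nM enzyme pretreated 15 min at room temperature with compound.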
Pol eta inh-1: qHTS for Inhibitors of Polymerase Eta | recombinant Pol eta, fluorescent DNA replication assay | Potency, µM (top dose mostly 114 µM), for the others: at the highest dose activity change, negative = inhibition, most hits filed as inhibitors | 1.2% of 390,000 active | AID 588591, 2011; note: potency is the fitted concentration of half-maximal effect; % is set by controls: 0 for no effect and ±100 for the full control effect
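Pol eta (10 nM) was preincubated with compounds for 15 min at room temperature, after which fluorescent replication substrate (50 nM final) was added to start the reaction. Fluorescence was read kinetically at 0 and 10 min.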
POLB inh: qHTS Assay for Inhibitors of DNA Polymerase Beta; Pol beta primer extension/strand displacement, fluorescence kinetic; Potency, µM (series often up to 114 µM), for inactives: at the top dose activity change, negative = inhibition, most hits filed as inhibitors; 1.3% of 340,000 active; AID 485314, 2010; note: potency is the fitted concentration of half-maximal effect; % is set by controls: 0 for no effect and ±100 for the full control effect
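Values derive from four-parameter Hill fits of normalized kinetic data: reads at 0 and 10 min following addition of 50 nM substrate to 10 nM Pol beta preincubated 15 min with compound.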
POLK inh: qHTS for Inhibitors of Polymerase Kappa; DNA polymerase kappa (Homo sapiens), Q9UBT6; purified Pol kappa, fluorescent DNA synthesis assay, 10 min; Potency, µM (top dose mostly 107 µM), for the others: top-dose activity, negative = inhibition, hits mostly inhibitors; 0.53% of 400,000 active; note: potency is the fitted concentration of half-maximal effect; % is set by controls: 0 for no effect and ±100 for the full control effect
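Kinetic fluorescence screen: compound preincubated 15 min RT with 10 nM enzyme; 50 nM substrate (final) initiates; reads at 0/10 min.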
Pol iota inh: qHTS for Inhibitors of Polymerase Iota; Pol iota fluorescent replication assay, 10 min; Potency, µM (top dose mostly 115 µM), inactives show at the highest dose activity, negative = inhibition, actives largely listed as inhibitors; 1% of 390,000 active; note: potency is the fitted concentration of half-maximal effect
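Pol iota at 10 nM preincubated 15 min with compounds at room temperature; reaction started with fluorescent substrate, 50 nM final. Fluorescence read kinetically at 0 and 10 min; buffer-only wells as negative control.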
FEN1 inh-1: qHTS Assay for the Inhibitors of Human Flap endonuclease 1 (FEN1) | P39748 | Recombinant FEN1 flap cleavage, fluorescence, 15 min | Potency, µM (series often up to 114 µM), for inactives: top-dose activity change, negative = inhibition, hits mostly inhibitors | 0.35% of 390,000 active; note: potency is the fitted concentration of half-maximal effect; % is set by controls: 0 for no effect and ±100 for the full control effect; nearly all actives have a fitted effect of over 65% in size
Target sequence (P39748 whole entry, looked up): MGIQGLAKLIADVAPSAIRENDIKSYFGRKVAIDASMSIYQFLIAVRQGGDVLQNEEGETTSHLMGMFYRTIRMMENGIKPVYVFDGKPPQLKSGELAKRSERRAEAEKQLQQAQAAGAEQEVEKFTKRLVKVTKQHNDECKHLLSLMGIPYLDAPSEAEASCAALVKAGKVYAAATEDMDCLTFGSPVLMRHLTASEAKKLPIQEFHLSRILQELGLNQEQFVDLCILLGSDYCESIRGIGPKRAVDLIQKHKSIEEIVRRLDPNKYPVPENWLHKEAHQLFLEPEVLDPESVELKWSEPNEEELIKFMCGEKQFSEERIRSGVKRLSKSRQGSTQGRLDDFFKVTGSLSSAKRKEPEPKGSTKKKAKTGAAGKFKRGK
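Recombinant FEN1 (10 nM) was preincubated with pin-transferred compounds for 15 min at room temperature, then flap DNA substrate (50 nM final) was added. Plates were read at 0 and 15 min, and normalized concentration–response data were fitted to a four-parameter Hill equation.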
GALK inh confirm: Confirmation Assay for Inhibitors of Human Galactokinase (GALK) | shares compounds with Pol eta inh-1 | purified GALK, Kinase-Glo ATP depletion luminescence | Potency, µM (doses to about 115 µM), for the others: at the highest dose activity, negative = inhibition, usual class: inhibitors | 70% of 150 active | AID 2015, 2009
Target sequence (P51570 whole entry, looked up): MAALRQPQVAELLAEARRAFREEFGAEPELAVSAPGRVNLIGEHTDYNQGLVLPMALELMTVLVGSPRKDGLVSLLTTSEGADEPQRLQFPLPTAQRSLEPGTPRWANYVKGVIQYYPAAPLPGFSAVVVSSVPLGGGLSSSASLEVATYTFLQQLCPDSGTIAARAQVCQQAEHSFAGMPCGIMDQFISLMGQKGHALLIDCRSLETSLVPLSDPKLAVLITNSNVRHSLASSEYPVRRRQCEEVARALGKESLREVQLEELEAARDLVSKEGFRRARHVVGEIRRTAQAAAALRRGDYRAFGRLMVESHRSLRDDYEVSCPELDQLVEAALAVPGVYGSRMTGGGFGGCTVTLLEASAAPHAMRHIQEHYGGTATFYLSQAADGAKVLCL
GALK redox cs: Confirmatory Assay for Inhibitors of Human Galactokinase (GALK): Phenol-HRP redox assay counterscreen; Potency, µM (doses to about 115 µM), for inactives: at the highest dose activity change, negative = H2O2 signal, most hits filed as inhibitors; Phenol red-HRP H2O2 redox cycling, absorbance 600 nm; AID 2035, 2009; 40% of 150 active; shares compounds with Pol eta inh-1
HEK293 viability: Secondary Assay for Inhibitors of Human Galactokinase (GALK): HEK-293 Cell Viability Assay; shares compounds with Pol eta inh-1; HEK-293 viability, ATP luminescence (CellTiter-Glo), 24/48 h; Potency, µM (highest dose often 46.1 µM), for the others: at the top dose activity change, negative = cytotoxicity, hits mostly inhibitors; 10% of 170 active; AID 2547, 2010; note: potency is the fitted concentration of half-maximal effect; % is set by controls: 0 for no effect and ±100 for the full control effect
Pol eta inh-2: qHTS for Inhibitors of Polymerase Eta: Confirmatory Assay for Cherry-picked Compounds; 64% of 2,600 active; shares compounds with Pol eta inh-1; AID 720502, 2013; Potency, µM, most hits filed as inhibitors; Pol eta primer extension, TAMRA/BHQ fluorescence, 10 min; note: potency is the fitted concentration of half-maximal effect
FEN1 inh-2: qHTS Assay for the Inhibitors of FEN1: Confirmatory Assay for Cherry-picked Compounds | Potency, µM, actives largely listed as inhibitors | 79% of 880 active | AID 720498, 2013 | FEN1 flap cleavage, TAMRA/BHQ2 fluorogenic DNA substrate | shares compounds with FEN1 inh-1; note: potency is the fitted concentration of half-maximal effect; nearly all actives have a fitted effect of over 60% in size
WRN helicase inh-2: qHTS for Inhibitors of WRN Helicase: Confirmatory Assay for Cherry-picked Compounds | shares compounds with WRN helicase inh-1 | WRN helicase DNA unwinding, fluorescence kinetic | Potency, µM (series often up to 57.1 µM), without a hit: at the top dose activity, negative = inhibition, usual class: inhibitors | 63% of 610 active; note: potency is the fitted concentration of half-maximal effect; nearly all actives have a fitted effect of over 65% in size
TO displacement: qHTS for Inhibitors of WRN Helicase: Thiazole Orange DNA Binding Counterscreen. shares compounds with WRN helicase inh-1. thiazole orange DNA binding displacement, fluorescence. Potency, µM (highest dose often 57.1 µM), without a hit: top-dose activity change, negative = inhibition, hits mostly inhibitors. 10% of 610 active. AID 720499, 2013;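 note: drop in dye fluorescence marks compound binding to DNA; potency is the fitted concentration of half-maximal effect; % is set by controls: 0 for no effect and ±100 for the full control effect; nearly all actives have a fitted effect of over 60% in size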
BLM counter: qHTS for Inhibitors of WRN Helicase: BLM Helicase Counterscreen for WRN Inhibitors | shares compounds with WRN helicase inh-1 | Recombinant BLM helicase DNA unwinding, red fluorescence | Potency, µM (titrated, usually from 57.1 µM), for inactives: at the top dose activity change, negative = inhibition, hits mostly inhibitors | 60% of 610 active; note: potency is the fitted concentration of half-maximal effect; nearly all actives have a fitted effect of over 60% in size
Active calls of the source: *; ? = inconclusive; . = no result given; [ ] = dose if it differs, or a comment. Shown are actives, neighbours in structure and some others; about 2.4% of the full set was active somewhere. Calls come from the whole dose curve; as a rule, active = well fitted curve in the direction sought with a large enough effect; inconclusive = small, poorly fitted or top-dose-only effect, or another doubt; inactive = no such curve, though single readings can be large; an effect the other way counts as inactive or inconclusive.

SMILES | WRN helicase inh-1 | Pol eta inh-1 | POLB inh | POLK inh | Pol iota inh | FEN1 inh-1 | Pol eta inh-2 | others
COc1ccc(N2C(=O)NC(=O)/C(=C/c3ccc([N+](=O)[O-])s3)C2=O)cc1 | 50µM* | 8.9µM* | ? | 18µM* | 54% | ? | 30* | FEN1 inh-2=19*;WRN helicase inh-2=19µM*;TO displacement=?;BLM counter=22µM*
CCOC(=O)C(SP(=S)(OC)OC)c1ccccc1 (centres undefined) | . | . | . | -16%[60.1 µM] | . | . | .
O=C1NC(=O)C(=Cc2csc3ccccc23)C(=O)N1 | -18% | 8% | 11% | -3% | ? | ? | .
CCOC(=O)N1CC(C)N(/[N+]([O-])=N/Oc2ccc([N+](=O)[O-])cc2[N+](=O)[O-])CC1C (centres undefined) | . | . | . | -7% | ? | 2% | .
O=C1NC(=O)N(c2ccccc2)C(=O)/C1=C/c1ccoc1 | ? | 28µM* | ? | ? | 40µM* | ? | 76*
Cc1ccc2c(c1)Cc1c(C(=O)NN3CCCCC3)nn(-c3ccc(Cl)cc3Cl)c1-2 | . | . | . | 4%[60.1 µM] | . | . | .
O=C1C(=Cc2cn(-c3ccccc3)nc2-c2ccc(OCc3ccc(Cl)cc3)cc2)SC(=S)N1CCS(=O)(=O)O | 14µM* | . | . | . | . | . | . | WRN helicase inh-2=11µM*;TO displacement=?;BLM counter=3.8µM*
O=C(CCl)c1ccc(O)c(O)c1 | . | . | . | -13% | 12% | -17% | .
OC[C@@H](O)[C@H]1O[C@@H]2OC(C(Cl)(Cl)Cl)O[C@H]2[C@H]1O (some centres undefined) | . | . | . | -5%[19.4 µM] | . | . | .
CC(C)CN1CC[C@@]2(CCCN(C(=O)Oc3ccccc3)C2)C1 | . | . | . | -4%[60.1 µM] | . | . | .
CCN1C[C@]2(COC(=O)c3ccccc3N3C(=O)C[C@H](C)C3=O)CC[C@H](OC)[C@@]34[C@@H]5C[C@H]6[C@H](OC)[C@H]5[C@](O)(C[C@@H]6OC)[C@@](O)([C@@H](OC)[C@@H]23)[C@@H]14 | . | . | . | -7%[19.4 µM] | . | . | .
CN1CCC(N(C)c2nc(-c3ccc([N+](=O)[O-])cc3)nc3ccccc23)CC1 | -24%[57.1 µM] | -23% | 11µM* | -28% | ? | 35µM* | . | FEN1 inh-2=34*
Cc1ccccc1-n1c(O)c(/C=C/C=Nc2ccccc2)c(=O)[nH]c1=O | ? | ? | -3% | -14% | 79µM* | -9% | . | FEN1 inh-2=85*
COc1ccccc1N1C(=O)NC(=O)/C(=C/c2ccc([N+](=O)[O-])s2)C1=O | 35µM* | 18µM* | ? | 40µM* | ? | 45µM* | 38* | FEN1 inh-2=11*
C=CCN1C(=O)NC(=O)C(Cc2ccc(OC)c(OC)c2)C1=O (centres undefined) | ? | 8.9µM* | -3% | ? | ? | -11% | 30*
NCCc1cc(O)c(O)cc1O | ? | 56µM* | . | 0.71µM* | 1.4µM* | 25µM* | 67* | FEN1 inh-2=?
O=C1NC(=S)NC(=O)C1=Cc1cccc2cc3ccccc3cc12 | ? | 50µM* | -4% | -4% | 35µM* | ? | ? | WRN helicase inh-2=?;TO displacement=-5%;BLM counter=?
Nc1nonc1C(=O)N/N=C/c1ccc([N+](=O)[O-])o1 | ? | 20µM* | ? | ? | 32µM* | -26% | ?
Cn1cccc1/C=C1\C(=O)NC(=O)N(Cc2ccccc2)C1=O | ? | 35µM* | ? | 50µM* | 22µM* | -1% | ? | WRN helicase inh-2=?;TO displacement=-13%;BLM counter=?
Nc1ccc2ccc3cccc[n+]3c2c1 | -10%[11.6 µM] | ? | 4% | -26% | 3% | 50µM* | . | FEN1 inh-2=?
ClCCN(CCCl)c1ccc(/C=C/c2ccnc3ccccc23)cc1 | . | . | . | -16% | -12% | -9% | .
O=c1c2ccccc2nc(-c2ccco2)n1-c1nccs1 | -34%[57.1 µM] | ? | -2% | -36% | ? | ? | ?
COC(=O)C(O)(c1ccc(NC(=O)c2ccccc2)cc1)C(F)(F)F (centres undefined) | 0% | -25% | 1% | -2% | 28% | 16% | .
